Measured values published in the supplement of paper PMC9337992.
± gives the standard deviation of the averaged measurements.

Legend:
Assay in all cases: cell proliferation (confluence) relative to DMSO control; higher = less growth inhibition
Conditions in all cases: 5 uM; 6 d
BT549 = test system: BT549
How it was run: (§1)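 Triple-negative breast cancer cell lines were plated at 500 cells per well in 384-well plates. After the cells adhered, each epigenetic chemical probe, dissolved in DMSO, was added at a final 5 μM for 6 d. Confluency was imaged in an IncuCyte ZOOM (×10 objective, phase-contrast) and analysed with Incucyte 2016 software. Each plate held four replicate wells per compound plus DMSO wells, and confluence was normalised to DMSO control.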

CAL120 = test system: CAL120
How it was run: as §1

HCC1143 = test system: HCC1143
How it was run: as §1

HCC1395 = test system: HCC1395
How it was run: as §1

HCC153 = test system: HCC153
How it was run: as §1

HCC1806 = test system: HCC1806
How it was run: as §1

HCC38 = test system: HCC38
How it was run: as §1

HCC70 = test system: HCC70
How it was run: as §1

Hs578-T = test system: Hs578-T
How it was run: as §1

MB157 = test system: MB157
How it was run: as §1

SUM149-PT = test system: SUM149-PT
How it was run: as §1

SUM159-PT = test system: SUM159-PT
How it was run: as §1

| SMILES | cell proliferation (BT549) [%] | cell proliferation (CAL120) [%] | cell proliferation (HCC1143) [%] | cell proliferation (HCC1395) [%] | cell proliferation (HCC153) [%] | cell proliferation (HCC1806) [%] | cell proliferation (HCC38) [%] | cell proliferation (HCC70) [%] | cell proliferation (Hs578-T) [%] | cell proliferation (MB157) [%] | cell proliferation (SUM149-PT) [%] | cell proliferation (SUM159-PT) [%] |
| --- | --- | --- | --- | --- | --- | --- | --- | --- | --- | --- | --- | --- |
| CCCc1cc(C)[nH]c(=O)c1CNC(=O)c1cc(-c2ccc(N3CCN(C(C)C)CC3)nc2)cc2c1cnn2C(C)C | 21 ± 7.7 | 85.5 ± 11 | 98.86 ± 0.59 | 99.88 ± 0.14 | 91.8 ± 4.8 | 92.4 ± 6.9 | 99.93 ± 0.072 | 80 ± 8.9 | 97 ± 2 | 46.2 ± 22 | 11.5 ± 5.8 | 99.997 ± 0.002 |
| COc1c(C)cc(NC(=O)c2nn(Cc3ccc(F)cc3)c3c2CN(C(=O)c2ccc[nH]2)C[C@]3(C)C(N)=O)cc1C | 95.2 ± 2.6 | 98.5 ± 1.5 | 97.72 ± 0.68 | 99.916 ± 0.05 | 56.1 ± 5.2 | 76.3 ± 3.2 | 99.26 ± 0.96 | 99.43 ± 0.33 | 98.56 ± 0.55 | 93.7 ± 9.7 | 75.6 ± 20 | 99.971 ± 0.051 |
| CC[C@H](C)n1cc(C)c2c(C(=O)NCc3c(C)cc(C)[nH]c3=O)cc(-c3ccc(N4CCNCC4)nc3)cc21 | 98.6 ± 2.6 | 91.6 ± 5.4 | 99.53 ± 0.32 | 99.996 ± 0.0038 | 87.9 ± 3.7 | 99.846 ± 0.034 | 99.825 ± 0.095 | 82 ± 8.6 | 97.8 ± 1.3 | 79.1 ± 14 | 90.3 ± 4.3 | 99.995 ± 0.00082 |
| COc1ccccc1S(=O)(=O)Nc1ccc2c(c1)CN(C)C(=O)N2 | 95.7 ± 1.4 | 50.1 ± 11 | 97.21 ± 0.84 | 98.12 ± 0.25 | 59.7 ± 1.8 | 38.5 ± 27 | 35.2 ± 7.6 | 81.7 ± 7.9 | 47.7 ± 1.6 | 50.9 ± 5.5 | 20.8 ± 3.4 | 97.92 ± 0.3 |
| COc1ccccc1C(=O)Nc1cc2c(cc1N1CCCC1)n(C)c(=O)n2C | 97.6 ± 1.7 | 99.2 ± 0.47 | 98.3 ± 1.9 | 99.979 ± 0.014 | 62.3 ± 11 | 77.1 ± 7.8 | 99.66 ± 0.35 | 96.7 ± 3.5 | 98.42 ± 0.77 | 89.6 ± 12 | 63 ± 8.4 | 99.986 ± 0.0076 |
| CCn1cc(-c2cccc(C(F)(F)F)c2)c2sc(C(=N)NC3CCS(=O)(=O)CC3)cc2c1=O | 99.17 ± 0.79 | 98.86 ± 0.38 | 98.69 ± 0.74 | 99.948 ± 0.021 | 44.8 ± 4 | 78.6 ± 12 | 98.94 ± 0.64 | 96.7 ± 3.6 | 99.5 ± 0.38 | 71.8 ± 6.5 | 23.9 ± 2.3 | 99.974 ± 0.019 |
| O=C(/C=C/N1C[C@H]2C[C@@H]1CN2c1ccccn1)c1ccccc1O | 99.79 ± 0.1 | 93.4 ± 2.2 | 99.25 ± 0.15 | 99.895 ± 0.019 | 87.8 ± 2.8 | 99.849 ± 0.052 | 99.917 ± 0.014 | 99.13 ± 0.33 | 98.15 ± 0.9 | 98.9 ± 1 | 29.1 ± 5.7 | 99.994 ± 0.0044 |
| COc1cc(C#N)ccc1S(=O)(=O)Nc1ccc2c(c1)cc(C)c(=O)n2C | 98 ± 1.4 | 98.97 ± 0.3 | 97 ± 1.3 | 99.962 ± 0.051 | 54.9 ± 7.1 | 76.1 ± 12 | 98.81 ± 0.89 | 95.8 ± 5 | 97.33 ± 0.58 | 92.5 ± 6.8 | 59.5 ± 7.1 | 99.963 ± 0.039 |
